Bioassay records deposited in PubChem by Sanford-Burnham Center for Chemical Genomics.
MIN6 prolif: inducers of MIN6 beta-cell proliferation, primary screen, ATP luminescence, uHTS; MIN6 cells proliferation, ATPlite luminescence, 48 h; cells starved in 0.2% serum; 100% = growth in 10% serum; proliferation, % at 10 µM; actives 0.29% (n = 330,000); AID 2380, 2010;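 active = compounds whose signal lies at least 3.5 SD above the mean of all wells on their plate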
FAS-TE inh: FAS thioesterase domain inhibitors, primary screen, biochemical, fluorescence intensity, uHTS; recombinant FAS-TE, OMFH fluorogenic substrate, fluorescence endpoint; actives 0.67% (n = 360,000); inhibition, % at 15 µM;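 active = compounds whose normalised, plate-corrected inhibition of enzyme fluorescence in the single-dose primary screen is 50% or more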
MPTP inh: mitochondrial permeability transition pore inhibitors, primary screen, biochemical, isolated mouse mitochondria, absorbance; Ca2+ swelling absorbance, 30 min; inhibition, % at 10 µM; actives 1.4% (n = 360,000); AID 602449, 2012;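 active = inhibition of 50% or more, scaled per plate between neutral and stimulator controls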
NR3A LBD binder: binders of NR3A ligand-binding domain, primary screen, biophysical, differential scanning fluorimetry, uHTS. NR3A LBD differential scanning fluorimetry, Tm shift; 0% = protein alone, 100% = glycine-bound protein. Tm shift relative to glycine control, % at 25 µM. actives 2.5% (n = 340,000);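 active = melting temperature shift of at least 10% of the positive control shift, at one fixed dose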
p-CIP stab down: p/CIP-EGFP fusion destabilizers, primary screen, fluorescence, F442A cells; Q05BA5; 16 h; decrease of EGFP signal, % at 10 µM; actives 0.01% (n = 290,000);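 active = EGFP signal decrease of at least 30% at 10 µM or well 3 SD below plate mean, unless failing retest; inactive = the rest, including hits failing retest or dose response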
FAS-TE inh conf: FAS thioesterase domain inhibitors, confirmation, biochemical, fluorescence intensity, single concentration. shares compounds with FAS-TE inh. recombinant FAS-TE, OMFH fluorogenic substrate. inhibition, % at 15 µM. actives 45% (n = 2,300);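 active = compounds inhibiting the enzyme by at least 50% at 15 µM in any one of the replicates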
Hits are given with their value; - = inactive; . = not tested or not shown. An excerpt weighted towards active compounds, which were near 4.1% of everything screened.

SMILES	MIN6 prolif	FAS-TE inh	MPTP inh	NR3A LBD binder	p-CIP stab down	FAS-TE inh conf
COc1ccc2cc3cc(C(=O)N4CCCC(C)C4)oc3nc2c1 (stereo not given)	-	71	-	-	-	71
CC(=O)C(Cl)C(=O)Nc1ccccc1 (stereo not given)	.	-	-	-	-	.
CCNC(=O)C1(C)CCCN(C(=O)Cc2ccc(OC)c(OC)c2)C1 (stereo not given)	.	-	-	.	.	.
COc1ccc2c(c1)OC[C@H]1[C@H]2N2C(=O)c3ccc(C)cc3NC(=O)[C@@]2(C)[C@H]1c1ccccc1	-	90	-	-	.	-
Cc1cc(C)n(-c2cc(N3CCN(S(=O)(=O)c4ccc(Br)cc4)CC3)ccc2[N+](=O)[O-])n1	-	50.7	-	-	-	-
COC(=O)c1ccc(S(=O)(=O)N2CCN(C(c3ccccc3)c3ccccc3)CC2)n1C	-	55	-	-	-	-
CN(Cc1ccc(Cl)cc1)C(CCc1ccccc1)C(=O)NC1CCCCC1 (stereo not given)	.	-	-	.	.	.
COc1ccc(CCNC(=O)c2cc([C@@H](NC(=O)OC(C)(C)C)C(C)C)sc2N)cc1OC	.	.	-	.	.	.
COC(=O)c1c(NC(=O)Cn2cc([N+](=O)[O-])cn2)sc2c1CCC2	-	51	-	-	-	-
Cc1cccc2cc(CN(Cc3cccs3)S(=O)(=O)c3ccc4c(c3)OCCO4)c(=O)[nH]c12	-	72.7	-	-	-	-
Cc1ccc(Nc2n[nH]c(C)c2[N+](=O)[O-])cc1	-	-	-	-	-	.
COc1ccc(NC(=O)Nc2ccc3c(c2)C(=O)N([C@H](C)CO)C[C@H](C)[C@@H](CN(C)Cc2ccc(Cl)c(Cl)c2)OCCCC[C@@H](C)O3)cc1	.	62.0	-	.	.	-
CN(c1ccccc1)S(=O)(=O)c1ccc(NC(=O)c2nc(S(C)(=O)=O)ncc2Cl)cc1	-	58	-	-	-	68
CC1Nc2ncnc(N3CCN(c4ccccc4)CC3)c2N(Cc2ccc(Br)cc2)C1=O (stereo not given)	-	-	-	-	.	.
COc1cc(/C=N/NC(=O)c2ccc3ccccc3c2)ccc1Oc1ccc([N+](=O)[O-])cn1	-	52	-	-	-	-
C/C(=N\Nc1ncc(Cl)cc1Cl)c1ccc(OC(F)F)cc1	-	52	-	-	-	59
CCOC(=O)c1sc(NC(C)=O)cc1C	-	-	-	-	-	.
CC(C)Oc1ccc(S(=O)(=O)N2CCOCC2)cc1NC(=O)c1nn(C)c(=O)c2ccccc12	.	67	-	-	.	-
C[C@H](CO)N1C[C@H](C)[C@@H](CN(C)Cc2ccccn2)Oc2ncc(Br)cc2C1=O	.	-	-	.	.	.
CC1OC(CC(=O)O)CC2=C1C(=O)c1c(O)cccc1C2=O (stereo not given)	.	-	-	-	.	.
CN(C)CCCN(C(=O)c1ccc(S(=O)(=O)N(C)Cc2ccccc2)cc1)c1nc2cc3c(cc2s1)OCO3	-	-	-	-	-	.
COc1ccc(-c2cc(-c3cc(OC)ccc3O)[nH]n2)cc1	-	-	-	-	-	.
CC(C)(C)OC(=O)NCCCC[C@H](NC(=O)c1nc[nH]c1C(=O)NCC(=O)OCc1ccccc1)C(=O)OC(C)(C)C	-	90	-	-	-	96
O=C1Nc2ccccc2-n2nnnc2C1N1CCN(c2ccccn2)CC1 (stereo not given)	.	.	-	.	.	.
O=C(COc1ncnc2c(Cl)cc(Cl)cc12)Nc1cc([N+](=O)[O-])ccc1Cl	-	52	-	14	-	-
CCOC(=O)[C@H]1[C@H]2COc3ccc(Br)cc3[C@@H]2N2C(=O)c3c(C)cc(C)cc3NC(=O)[C@@]12C	-	68	-	-	.	-
OC(CNCc1cccc(Cl)c1)c1ccccc1 (stereo not given)	-	-	-	-	-	.
